The whole screen tested about 94,000 compounds, of which about 4,000 (4.3%) were called active. Another 29% or so got no clear call; they are omitted. The call rests on the fitted dose curve; in most records, active means well fitted inhibition curve with a large enough effect; inconclusive means small, poorly fitted or top-dose-only effect; inactive means no such curve, though single readings can be large or run the other way. The entries come from a sample that favours actives as a whole.
assay: Cytotoxic Profiling in NIH 3T3 Cell Line of Diverse Libraries Using Quantitative High-Throughput Screening; conditions: NIH 3T3 viability, CellTiter-Glo ATP luminescence, 48-72 h; series mostly up to 96.7 µM; activity change, negative = cytotoxicity: at the top concentration; further: nearly all actives have a fitted effect of over 55% in size
Outline: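 Luminescent ATP readout (CellTiter-Glo, 10 min RT) after 48 or 72 hr compound exposure of NIH 3T3 cells seeded at 400 cells/well in 1536-well format; quantitative HTS.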
On the % scale 0 is the no-effect control and ±100 the full control effect; potency means the concentration at half of the fitted maximal effect.

| SMILES | outcome | activity change, negative = cytotoxicity | Potency |
| --- | --- | --- | --- |
| O=C(Nc1cccc(Cl)c1)C1CN(c2ccccc2)C(=O)N1 (stereo not given) | – | -11.9% [at 138 µM] (inactive) | – |
| Cc1cc(=O)n(CC(=O)N2C[C@H](CO)C[C@H](CN(C)C)C2)nc1C | – | 1.11% (inactive) | – |
| CC(C)N(C)Cc1nnnn1CC(=O)NCc1ccc2nonc2c1 | – | -1.51% (inactive) | – |
| Cc1nc(-c2ccccc2OC2CN(C(=O)c3ccnn3C)C2)no1 | – | -10.8% (inactive) | – |
| O=c1[nH]c(C2CCCN(Cc3ccccn3)C2)nn1-c1ccc(Cl)cc1 (stereo not given) | – | – | 3.16 µM (active) |
| CC1=C[C@@H](CNC2CC2)[C@H](C(C)C)C[C@H]1Cc1nnc(-c2ccc(C)cc2)o1 | – | – | 39.8 µM (active) |
| O=C(Cc1ccccc1)Nc1ccc([C@@H](O)[C@H]2COCC(=O)N2)cc1 | – | 2.9% [at 138 µM] (inactive) | – |
| COc1ccc(CC(=O)NC2CCCc3c2[nH]c2ccccc32)cc1 (stereo not given) | – | – | 31.6 µM (active) |
| COc1ccc(CNC(=O)c2noc(-c3ccc(F)cc3)n2)cc1 | – | -16.3% (inactive) | – |
| O=C(c1cccnc1)N1CCC2(CCCN(C3CCOCC3)C2=O)C1 (stereo not given) | – | 4.79% (inactive) | – |
| CNC(=O)[C@@H]1CN(C(=O)c2cccc(OC)c2)C[C@H]1COC | inactive | – | – |
| Cc1ccc(Nc2ccnc(N3CCCC3C(=O)N3CCC(Cc4ccccc4)CC3)n2)cc1 (stereo not given) | – | – | 20 µM (active) |
| CC(=O)N1Cc2ccccc2CC2(CCN(Cc3cccnc3)CC2)C1 | – | 3.26% (inactive) | – |
| Cn1cnnc1CC1CCCN(C(=O)c2ccsc2)C1 (stereo not given) | – | -9.22% (inactive) | – |
| CCC(C)NC(=O)Cc1csc2nc(C)c(-c3cc(C)n(-c4ccc(C(C)C)cc4)n3)c(=O)n12 (stereo not given) | – | -34.3% (inactive) | – |
| CCOc1cc(C(=O)N2CCCN(c3cc(-c4ccccc4)[nH]n3)CC2)cc(OCC)c1OCC | – | -8.89% (inactive) | – |
| CN1C[C@@H]2CC[C@H](C1)N(Cc1cccc(OCCN3CCOCC3)c1)C2 | – | 3.93% (inactive) | – |
| Cc1cc(C(=O)N[C@H](C)c2c(-c3ccc(F)cc3)noc2C(=O)O)nn1C | inactive [at 138 µM] | – | – |
| N#Cc1ccc(CN2CCC3(COc4ncccc4[S+](=O)([O-])N3)C2)cc1 (stereo not given) | – | -19.9% (inactive) | – |
| O=C(C1CCCC1)N1C[C@@H](CO)[C@H](c2ccncc2)C1 | – | 2.17% (inactive) | – |

| SMILES | outcome | activity change, negative = cytotoxicity | Potency |
| --- | --- | --- | --- |
| CCn1nc(CNC(=O)C2CCC(=O)N(C3CCCC3)C2)c2ccccc21 (stereo not given) | – | -3.82% (inactive) | – |
| CC(C)Cc1cc(CNc2nc(C(C)(C)C)nc3c2cnn3C)no1 | – | – | 44.7 µM (active) |
| O=C(NC1CCCN(Cc2ccc(-c3cncnc3)cc2)C1)C1CCCC1 (stereo not given) | – | -24.3% (inactive) | – |
| COc1ccc(S(=O)(=O)N2C[C@@H](Oc3ccccc3)C[C@@H]2C(=O)N2CCOCC2)cc1 | – | -2.54% (inactive) | – |
| O=C(NCc1ccccc1)c1ccc2nc(-c3ccnc(Cl)c3)oc2c1 | – | -10.4% [at 138 µM] (inactive) | – |
| COc1ccc(O[C@H]2COCCN(Cc3nccn3C)C2)cc1 | – | -12.7% [at 138 µM] (inactive) | – |
| COc1ccc(CN[C@@H]2CCC[C@@H](C(=O)NCc3cc(C)on3)CC(=O)N(C)C2)cn1 | inactive [at 174 µM] | – | – |
| Cc1nn(-c2ccccc2)c2c1C(C(C)C)N(C1CCN(C(=O)c3ccc(Cl)nc3)CC1)C2=O (stereo not given) | – | -26.8% (inactive) | – |
| O=C(NC1CCN(c2nc3ncccc3o2)CC1)c1ccc(F)cc1 | – | -19.8% [at 138 µM] (inactive) | – |
| COc1ccc(N2CCN(C3CCCN(CC(=O)N(C)C(C)C)C3)CC2)cc1 (stereo not given) | – | -1.05% (inactive) | – |
| COc1cccc(S(=O)(=O)N2CCC3(CC2)CC2C(=O)NCCN2C3)c1 (stereo not given) | – | -20.6% (inactive) | – |
| CCCCn1ccnc1C1CCCN(C(=O)c2ccccc2-c2ncn[nH]2)C1 (stereo not given) | – | -4.3% (inactive) | – |
| Cc1nn2c(c1-c1ccnn1C(C)C)N(CC1CCOCC1)CCC2 | – | – | 31.6 µM (active) |
| CC(C)CCN1CCC2(C1)C(=NC1CCCCC1)NC(=O)N2c1cc(F)cc(F)c1 (stereo not given) | – | – | 35.5 µM (active) |
| O=C(C1CCCN(Cc2cccc(-c3ccc(F)cc3F)c2)C1)N1CCN(Cc2ccccc2)CC1 (stereo not given) | – | – | 39.8 µM (active) |
| CCNC(=O)O[C@@H]1CO[C@H]2[C@@H]1OC[C@@H]2NC(=S)Nc1cccc2ccccc12 | – | – | 79.4 µM (active) |
| COc1ccc(CNC(=O)C[C@@H]2CCNC[C@@H]2Cc2cc(-c3ccc(C(C)(C)C)cc3)on2)cc1OC | – | – | 25.1 µM (active) |
| COc1cc(-c2noc(-c3nc(-c4ccc5c(c4)OCO5)no3)n2)cc(OC)c1OC | – | 2.76% (inactive) | – |
| CC(C)(C)C(=O)N1CCCC1C(=O)N1CCC(N2Cc3ccccc3C2=O)CC1 (stereo not given) | – | -10.6% (inactive) | – |
| O=C(N[C@@H]1CN(c2ncccn2)C[C@H]1CO)c1ccco1 | – | -10.3% (inactive) | – |

| SMILES | outcome | activity change, negative = cytotoxicity | Potency |
| --- | --- | --- | --- |
| CCc1noc(-c2cn(C3CCN(C(=O)c4ccc(Cl)cc4)C3)nn2)n1 (stereo not given) | inactive | – | – |
| COc1ccc(NC(=O)O[C@@H]2CO[C@H]3[C@@H]2OC[C@@H]3NC(=S)Nc2cccc3ccccc23)cc1 | – | -30.5% (inactive) | – |
| Cc1nn(-c2ccccc2)c2c1C(C(C)C)N(C1CN(C(=O)c3ccc(Cl)nc3)C1)C2=O (stereo not given) | – | 2.41% (inactive) | – |
| COc1ccc(C(C)NC(=O)CN2C(=O)C(c3ccccc3)=NC2(C)C)cc1 (stereo not given) | – | -8.44% (inactive) | – |
| Cc1nc(CCNc2nccc(-c3cccnc3)n2)nc2c1CCCC2 | – | 2.97% (inactive) | – |
| NCc1ccc(-c2cncnc2)cc1 | – | 1.34% [at 174 µM] (inactive) | – |
| COc1ccc(-c2cc(N3CCC(NC(=O)c4ccoc4)CC3)n[nH]2)cc1 | – | -20.6% (inactive) | – |
| CCCN1CCN(c2ccc(C(=O)N(C)Cc3ccc4ccccc4n3)cn2)CC1 | – | -1.06% (inactive) | – |
| O=C(NC1CCCN(Cc2ccc(-c3cncnc3)cc2)C1)c1ccccc1 (stereo not given) | – | -26.2% (inactive) | – |
| COc1cc(C)c(CN2CCN3C(=O)CNC(=O)C3C2)cc1C(C)C (stereo not given) | – | -22% (inactive) | – |
| COc1ccc(OCC2CCN(CC3(O)CCCNC3)CC2)cc1 (stereo not given) | – | – | 44.7 µM (active) |
| CC(=O)N1CCC(NC[C@@H]2C=C(C)[C@H](Cc3nc4ccccc4n3C)C[C@H]2C(C)C)CC1 | – | -14.2% (inactive) | – |
| O=C(NCc1ccccc1)c1ccc2nnc(C3CC3)n2c1 | – | -24.4% [at 138 µM] (inactive) | – |
| Cc1cnc(-c2cccnc2)n1C1CCN(S(=O)(=O)c2cccc(F)c2)CC1 | – | -7.18% (inactive) | – |
| CC(=O)NC1(C)CCN(Cc2cnc(-c3ccc4c(ccn4C)c3)s2)CC1 | – | -27.4% [at 138 µM] (inactive) | – |
| Cc1ccc2[nH]c(=O)c(CCC(=O)NCc3ccncc3)cc2c1 | inactive | – | – |
| C[C@@H]1CN(C(=O)CNS(=O)(=O)c2cccs2)C[C@@]1(O)C1CC1 | – | 2.19% (inactive) | – |
| CC(C)CNC(=O)N1CCCC(c2nc(C(C)C)no2)CCNC(=O)CC1 (stereo not given) | – | -8.55% (inactive) | – |
| COC(=O)CNC(=O)NC1CCN(C(=O)N2CC3CC(C2)[C@H]2CCCC(=O)N2C3)CC1 (stereo not given in full) | – | 4.02% (inactive) | – |
| Cc1noc(-c2cccc(OC3CN(C(=O)CN4C(=O)CCC4=O)C3)c2)n1 | – | 2.78% (inactive) | – |
